HT1080NT lethal = qHTS for induction of synthetic lethality in tumor cells producing 2HG: qHTS for the HT-1080-NT fibrosarcoma cell line; HT-1080-NT fibrosarcoma viability, CellTiter-Glo ATP luminescence, 48 h; Potency, µM (series often up to 46.1 µM), for the others: top-dose activity, negative = less viability, hits mostly cytotoxic; 1.6% of 360,000 active;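 further: NT is the 2HG producing partner of a matched IDH1 knockdown line; potency means the concentration at half of the fitted maximal effect; 0% = DMSO-treated cells and -100% = media-only wells without cells; nearly all actives have a fitted effect of over 55% in size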
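HT-1080-NT; 750 cells/well; 5% FBS RPMI; 48 h compound, 37 degrees C; CellTiter-Glo luminescence; curve fitting and curve-class assignment.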
TDP1 cell CPT = qHTS for Inhibitors of human tyrosyl-DNA phosphodiesterase 1 (TDP1): qHTS in cells in presence of CPT. 12% of 420,000 active. Potency, µM (doses to about 46.2 µM), for the others: at the highest dose activity change, negative = growth inhibition, actives largely listed as inhibitors. AID 686979, 2013. chicken DT40 Tdp1-/-;hTDP1 cells + 20 nM CPT, ATP luminescence, 48 h; further: potency means the concentration at half of the fitted maximal effect; nearly all actives have a fitted effect of over 55% in size
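Chicken DT40 Tdp1-/- cells stably complemented with human TDP1 were seeded at 400 cells/well in medium containing 20 nM camptothecin, exposed to pin-transferred compounds, and grown at 37 °C for at least 48 hr. Viability was read as ATP luminescence.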
ELG1 repair inh = qHTS screen for small molecules that inhibit ELG1-dependent DNA repair in human embryonic kidney (HEK293T) cells expressing luciferase-tagged ELG1. HEK293T ELG1-luciferase reporter, luminescence, 16 h; DNA damage induced by 5-fluorouridine. Potency, µM (highest dose often 46.1 µM), for the others: at the top dose activity change, negative = inhibition, most hits filed as inhibitors. 2.3% of 330,000 active. AID 504467, 2011; further: potency means the concentration at half of the fitted maximal effect; nearly all actives have a fitted effect of over 55% in size
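5-Fluorouridine DNA damage + compound/DMSO, 2,000 cells/well, 16 h, 37 °C/5% CO2. ONE-Glo, 30 min RT, luminescence. Readout = decrease in reporter signal.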
DT40 TDP1 no CPT = qHTS for Inhibitors of human tyrosyl-DNA phosphodiesterase 1 (TDP1): qHTS in cells in absence of CPT | Potency, µM (titrated, usually from 46.2 µM), for the others: top-dose activity change, negative = growth inhibition, hits mostly inhibitors | DT40 Tdp1-/- hTDP1 cells, no CPT, ATP luminescence, 48 h | AID 686978, 2013 | 15% of 420,000 active; further: potency means the concentration at half of the fitted maximal effect; nearly all actives have a fitted effect of over 55% in size
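Compound effects on proliferation are scored in DT40 Tdp1-/-;hTDP1 cells in the absence of CPT. ATP levels (CellTiter-Glo luminescence) are recorded after a ≥48 hr, 37 °C incubation.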
HT1080 IDH1KD tx = qHTS for induction of synthetic lethality in tumor cells producing 2HG: qHTS for the HT-1080-IDH1KD cell line | HT-1080 IDH1 knockdown viability, ATP luminescence, 48 h | Potency, µM (doses to about 46.1 µM), for inactives: at the top dose activity, negative = toxicity, most hits filed as cytotoxic | 2% of 360,000 active | AID 686971, 2013;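 further: potency means the concentration at half of the fitted maximal effect; 0% = DMSO wells and -100% = cell-free medium wells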
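Cytotoxicity counter-line: IDH1KD HT-1080, 48 h, CellTiter-Glo. Curves classed by r2, magnitude and activity.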
IL1B secr inh = qHTS for Inhibitors of Inflammasome Signaling: IL-1-beta AlphaLISA Primary Screen. 4.7% of 360,000 active. AID 743279, 2014. activity change, % at 57.5 µM. THP-1 LPS/ATP IL-1B secretion, AlphaLISA, 16 h; active compounds read low; in the data active means activity change below about -50%; inconclusive means mostly about -30% to -49%
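THP-1 cells pretreated 1 hr with compounds (up to 57.5 uM final), then stimulated with LPS (250 ng/mL final) plus ATP (1.25 mM final); secreted IL-1B measured by AlphaLISA after 16 hr, decreased signal indicating inhibition.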
The depositor's hits bear a star; ? = inconclusive; . = no result shown; ! = not confirmed by another sample; [ ] = dose if it differs, or a comment. Most compounds without a hit are left out; they make up all but 19% or so of the library. Unless noted, the call rests on the fitted dose curve; in most records, active means well fitted curve in the direction sought with a large enough effect; inconclusive means small, poorly fitted or top-dose-only effect, or another doubt; inactive means no such curve, though single readings can be large; an effect the other way counts as inactive or inconclusive. Unless noted, on the % scale 0 is the no-effect control and ±100 the full control effect.

SMILES	HT1080NT lethal	TDP1 cell CPT	ELG1 repair inh	DT40 TDP1 no CPT	HT1080 IDH1KD tx	IL1B secr inh
CCCC(=O)OCC[N+](C)(C)C	22.3%	1.5%	-5.3%	1.0%	13.5%	15.1
C1CN(P2(N3CC3)=NP(N3CC3)(N3CC3)=NP(N3CC3)(N3CC3)=N2)CCO1 (configuration not stated)	11.5%	0.581µM*	.	1.3µM*	5.4%	-3.9
COC(=O)C1=C(c2cccc(OC)c2OC)C[C@@H]2CC[C@H]1N2C(=O)N1CCOCC1	11.8%	-22.5%	.	-28.7%	9.9%	28.3
FC(F)OC(F)(F)C(F)Cl (configuration not stated)	.	3.7%	.	-12.7%	.	.
COc1cc(OC)c(OC)cc1C=O	29.5%	6.8%	?	?	3.1%	0.3
COC(=O)C1=C(C)NC(COC(N)=O)=C(C(=O)OC(C)C)C1c1cccc(Cl)c1Cl (configuration not stated)	.	29.9µM*	.	33.5µM*	.	.
Cc1cc(C)cc(NC(=O)CCNC(=O)N2C[C@H]3C[C@@H](C2)c2cccc(=O)n2C3)c1	1.2%	40.7%	-16.1%	2.9%	7.1%	-10.9
O=C(Oc1ccccc1)N1CCC[C@@]2(CCN(C(c3ccccc3)c3ccccc3)C2)C1	.	-8.0%	.	-23.5%	.	.
CC(=O)O[C@H]1CC[C@@]2(C)C(=CC[C@H]3[C@@H]4CC[C@H](C(C)=O)[C@@]4(C)CC[C@@H]32)C1	11.6%	?	.	16.4µM*!	10.7%	1.4
CCOC(=O)c1ncn2c1CN(C)C(=O)c1c(I)cccc1-2	.	-4.5%	.	-9.4%	.	.
CN1CCN(CCOC2c3ccccc3CSc3ccc(Cl)cc32)CC1 (configuration not stated)	16.4µM*	?	-22.0%	16.4µM*	?	-87.1*
Cc1cccc([N+](=O)[O-])c1	48.0%	3.7%	1.2%	-3.0%	12.6%	?
Clc1ccc(OCC#CCN2CCCCCC2)cc1	-11.5%	-20.1%	15.5%	?	-1.8%	-9.9
COc1ccc(OC)c(-n2c(O)c(C=Nc3c(C)n(C)n(-c4ccccc4)c3=O)c(=O)[nH]c2=S)c1	11.9%	6.9%	-9.5%	-13.6%	8.8%	.
COc1ccc(NCC(=O)N2CCCC2)cc1Cl	25.7%	9.9%	?	-11.0%	11.8%	-22.2
Cc1cc(C)cc(NC(=O)CSc2oc(-c3cccs3)nc2S(=O)(=O)c2ccc(Br)cc2)c1	.	5.8µM*	.	6.51µM*	.	.
COc1ccc(C(=O)Nc2ccc3c(c2)N(C)C(=O)c2ccccc2S3)cc1OC	.	2.91µM*	.	2.59µM*	.	.
O=C(Nc1ccc(Cl)c(C(F)(F)F)c1)NC1CC2CCCC(C1)N2Cc1ccccc1 (configuration not stated)	18.4µM*	18.4µM*	-28.8%	13µM*	?	-106.0*
Brc1cccc(CNCCc2ccc3c(c2)OCO3)c1	-15.0%	?	-23.3%	?	-11.5%	-10.1
